# Results: paper PMC5540273 (PLoS ONE, 2017)
# Assays:
# Conditions in all cases: concentration: 1 μM, replicates: in singlicate; n = 1
# [1] = test system: AAK1
# [2] = test system: ABL1-nonphosphorylated
# [3] = test system: ABL1-phosphorylated
# [4] = test system: ABL2
# [5] = test system: ACVR1B
# [6] = test system: ACVR1
# [7] = test system: ACVR2A
# [8] = test system: ACVR2B
# [9] = test system: ACVRL1
# [10] = test system: T1, ADCK3
# T1 construct: gene CABC1
# [11] = test system: ADCK4
# [12] = test system: AKT1
# [13] = test system: AKT2
# [14] = test system: AKT3
# [15] = test system: ALK
# [16] = test system: T2, AMPK-alpha1
# T2 construct: gene PRKAA1
# [17] = test system: T3, AMPK-alpha2
# T3 construct: gene PRKAA2
# [18] = test system: ANKK1
# [19] = test system: T4, ARK5
# T4 construct: gene NUAK1
# [20] = test system: T5, ASK1
# T5 construct: gene MAP3K5
# 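Also: KINOMEscan kinase panel screen.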
SMILES,%Inh [1] [%],%Inh [2] [%],%Inh [3] [%],%Inh [4] [%],%Inh [5] [%],%Inh [6] [%],%Inh [7] [%],%Inh [8] [%],%Inh [9] [%],%Inh [10] [%],%Inh [11] [%],%Inh [12] [%],%Inh [13] [%],%Inh [14] [%],%Inh [15] [%],%Inh [16] [%],%Inh [17] [%],%Inh [18] [%],%Inh [19] [%],%Inh [20] [%]
CCNC(=O)/C=C/c1n[nH]c2cc(Sc3ccccc3C(=O)NC)ccc12,29,98.5,89,24,24,12,20,15,0,4,0,6,18,3,2,7,14,5,10,0
CCOc1nccc(-c2c(-c3ccc(F)cc3)ncn2C2CCNCC2)n1 [SB-249175],11,35,2,0,100,11,9,0,1,13,8,0,0,16,52,1,5,0,7,0
Cn1cc(-c2ccc3c(c2)CCN3C(=O)Cc2cc(F)cc(C(F)(F)F)c2)c2c(N)ncnc21 [GSK2635225],10,78,15,40,0,0,0,12,0,17,10,0,0,0,0,3,21,25,15,0
COC(=O)Nc1nc2ccc(Oc3ccc(NC(=O)Nc4cc(C(F)(F)F)ccc4F)cc3)cc2[nH]1.Cl [GW654607],17,99.4,57,94,0,0,0,0,0,1,54,0,100,0,18,19,15,13,9,12
NCCC(NC(=O)c1cc(Br)c(-c2ccnc3[nH]ccc23)s1)c1ccccc1.O=C(O)C(F)(F)F.O=C(O)C(F)(F)F (centres unmarked) [GSK1307810],66,0,0,8,43,15,0,0,0,52,60,91.6,52,87,50,52,34,0,18,15
COc1cc(Nc2nccc(N3CCC(NC(=O)Nc4ccc5c(c4)OCO5)C3)n2)cc(OC)c1OC (centres unmarked) [GSK1379766],66,0,0,0,0,11,0,0,0,0,69,0,2,0,63,2,10,36,24,4
Cn1cc(-c2ccc3c(c2)CCN3C(=O)Cc2cc(F)cc(F)c2F)c2c(N)ncnc21 [GSK2634140],0,82,29,57,15,0,0,0,0,6,19,0,0,0,8,18,13,12,20,0
Cc1ccc(NC(=O)c2cccc(N3CCCCC3)c2)cc1-c1ccc(C(=O)NCC2CC2)cc1 [GSK1917008],0,0,0,25,0,14,6,10,2,27,1,0,8,2,19,0,28,3,28,12
O=C(Nc1c(F)cccc1F)c1cc(C(=O)c2ccccc2F)c[nH]1 [GSK1326180],0,0,0,0,20,0,0,0,9,11,20,0,0,0,33,0,0,2,0,8
CN(C)CCOc1ccc(-c2cc(-c3ccc(Cl)c(O)c3)c(-c3ccncc3)[nH]2)cc1.Cl.Cl [SB-684387],0,50,59,34,90.5,31,0,51,0,33,21,0,0,55,18,0,11,8,1,15
